Source: PubChem BioAssay (National Center for Advancing Translational Sciences (NCATS))
IL1B secr inh – inhibitors of inflammasome signaling (IL-1 beta secretion). THP-1 LPS/ATP IL-1B secretion, AlphaLISA, 16 h; stronger effect = lower value. activity change, % at 57.5 µM. hit rate 4.7% among 360,000. AID 743279; in the data active means activity change below about -50%; inconclusive means mostly about -30% to -49%
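Secreted IL-1B measured by AlphaLISA bead assay after 16 h compound exposure of THP-1 cells; compounds (final up to 57.5 uM) added 1 h before LPS (250 ng/mL) and ATP (1.25 mM) stimulation; lower signal means less secretion.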
ELG1 DNA repair – ELG1-dependent DNA repair inhibition | HEK293T ELG1-luciferase reporter, luminescence, 16 h; DNA damage induced by 5-fluorouridine | Potency, µM (series often up to 46.1 µM), without a hit: at the highest dose activity change, negative = inhibition, hits mostly inhibitors | hit rate 2.3% among 330,000 | AID 504467; further: potency means the concentration at half of the fitted maximal effect; nearly all actives have a fitted effect of over 55% in size
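Quantitative HTS, concentration-response format. 2,000 cells/well co-treated with 5-fluorouridine and compound, 16 hr in 5% CO2 at 37 °C; ONE-Glo luminescence read after 30 min.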
VP16 counter – Gal4-VP16 reporter inhibition counter-screen; Drosophila S2 Gal4-VP16 UAS-luciferase, luminescence, 20 h; Potency, µM (titrated, usually from 53.6 µM), inactives show at the top dose activity, negative = inhibition, most hits filed as inhibitors; hit rate 3.5% among 310,000; AID 2546;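 further: Gal4-VP16 expression switched on by copper sulfate through the metallothionein promoter; potency means the concentration at half of the fitted maximal effect; nearly all actives have a fitted effect of over 50% in size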
DT40 TDP1 no CPT – qHTS for Inhibitors of human tyrosyl-DNA phosphodiesterase 1 (TDP1): qHTS in cells in absence of CPT. DT40 Tdp1-/- hTDP1 cells, no CPT, ATP luminescence, 48 h. hit rate 15% among 420,000. AID 686978, 2013. Potency, µM (highest dose often 46.2 µM), without a hit: top-dose activity change, negative = growth inhibition, actives largely listed as inhibitors; further: potency means the concentration at half of the fitted maximal effect; nearly all actives have a fitted effect of over 55% in size
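Seeded 400 DT40-hTDP1 cells/well (vehicle DMSO, no 20 nM CPT); pinned compounds; ≥48 hr at 37 °C; CellTiter-Glo luminescence as viability measure.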
RORgamma inh – ROR gamma (mouse) transcription inhibition | hit rate 5.4% among 310,000 | AID 2551 | Drosophila S2 Gal4-RORgamma UAS-luciferase reporter, 20 h | Potency, µM (titrated, usually from 53.6 µM), for the others: top-dose activity change, negative = inhibition, actives largely listed as inhibitors; further: potency means the concentration at half of the fitted maximal effect; nearly all actives have a fitted effect of over 60% in size
Target sequence (P51450 whole entry, looked up, the tested form may be a part): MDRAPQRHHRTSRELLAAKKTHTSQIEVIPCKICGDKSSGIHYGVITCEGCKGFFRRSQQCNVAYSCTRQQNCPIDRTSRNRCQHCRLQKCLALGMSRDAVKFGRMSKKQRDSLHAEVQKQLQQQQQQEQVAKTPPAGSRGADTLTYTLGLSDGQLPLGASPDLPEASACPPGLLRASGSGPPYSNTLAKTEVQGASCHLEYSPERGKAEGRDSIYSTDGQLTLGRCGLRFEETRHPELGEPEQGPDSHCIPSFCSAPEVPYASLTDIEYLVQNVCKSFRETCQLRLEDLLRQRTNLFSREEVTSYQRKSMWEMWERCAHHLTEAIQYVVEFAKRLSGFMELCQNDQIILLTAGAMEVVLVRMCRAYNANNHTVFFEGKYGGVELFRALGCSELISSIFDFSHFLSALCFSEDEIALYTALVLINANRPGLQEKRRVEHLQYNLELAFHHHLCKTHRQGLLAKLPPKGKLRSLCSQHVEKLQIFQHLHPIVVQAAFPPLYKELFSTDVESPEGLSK
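Read-out: Photinus luciferase luminescence; inhibitors lower reporter signal. Insect Schneider cells with Gal4-ROR gamma fusion under metallothionein promoter, UAS reporter; 700 uM final copper sulfate induction, 20 hr, ambient temperature.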
TDP1 cell CPT – growth inhibition of DT40 Tdp1-/-;hTDP1 cells with camptothecin (screen for TDP1 inhibitors); hit rate 12% among 420,000; Potency, µM (top dose mostly 46.2 µM), without a hit: at the top dose activity change, negative = growth inhibition, most hits filed as inhibitors; AID 686979; chicken DT40 Tdp1-/-;hTDP1 cells + 20 nM CPT, ATP luminescence, 48 h; further: potency means the concentration at half of the fitted maximal effect; nearly all actives have a fitted effect of over 55% in size
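Chicken DT40 Tdp1-/- cells stably complemented with human TDP1 were seeded at 400 cells/well in medium containing 20 nM camptothecin, exposed to pin-transferred compounds, and grown at 37 °C for at least 48 hr. Viability was read as ATP luminescence.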
* marks the source's active call; other numbers are inactive results; i = inactive; ? = inconclusive; . = no result shown; [ ] = another dose, or the depositor's remark. Hits are enriched below; roughly 21% of the tested compounds scored in any of these assays. Unless noted, the call rests on the fitted dose curve; in most records, active means well fitted curve in the direction sought with a large enough effect; inconclusive means small, poorly fitted or top-dose-only effect, or another doubt; inactive means no such curve, though single readings can be large; an effect the other way counts as inactive or inconclusive. On the % scale 0 is the no-effect control and ±100 the full control effect.

SMILES | IL1B secr inh | ELG1 DNA repair | VP16 counter | DT40 TDP1 no CPT | RORgamma inh | TDP1 cell CPT
O=[N+]([O-])c1ccc(N2CCC(=NOCc3ccc(Cl)cc3)CC2)cc1 | ? | 18% | ? | 10µM* | -1% | 21µM*
CC(C)(C)c1ccc(C(=O)N2CCCC2c2cccs2)cc1 (stereo not given) | -99* | 13% | -7% | ? | ? | -17%
COc1ccccc1-c1cc(C(F)(F)F)n2ncc(C(=O)N3CCc4ccccc4C3)c2n1 | i | -2% | ? | 23µM* | -89% | ?
O=C(C[C@H]1C/C=C\CC[C@@H](Cc2ccc(F)cc2)C(=O)OC[C@H]2CCCN2C1=O)N[C@H](CO)Cc1ccccc1 | -6 | 23µM* | . | 21µM* | . | ?
CC(=O)O[C@@H]1CC2CCC1(C)C2(C)C (stereo not given in full) | . | . | . | -4% | . | 0%
COCCn1c(=O)cnc2cnc(OCc3ccccc3)nc21 | . | . | -10% | ? | 0% | -12%
COc1ccc(-c2ccc3c(c2)S(=O)(=O)c2cccc(C(=O)O)c2C3=O)cc1OC | 21 | 18% | . | 12% | . | -5%
Cc1nc2cnc(Oc3ccccc3)nc2n(C)c1=O | . | . | -5% | -17% | 0% | -2%
CCCCCn1c(NCc2ccco2)nc2ccccc21 | -25 | -3% | 5% | ? | -40% | -6%
Cc1cc(Cl)ccc1OCC(=O)N[C@@H](Cc1ccccc1)c1nc2ccccc2[nH]1 | 16 | 25% | ? | 16µM* | ? | 21µM*
Cc1ccc(-c2nc(CS(=O)(=O)CC(=O)NCCCN(Cc3ccccc3)C(C)C)c(C)o2)cc1 | -4 | -4% | 6% | ? | 10% | ?
COCCNC(=O)c1cccc(OC2CCN(Cc3ccc(C(=O)OC)cc3)CC2)c1 | -16 | -16% | -12% | -25% | -2% | -11%
COc1ccc(/C=N/NC(=O)CCCOc2ccc(Cl)cc2Cl)cc1[N+](=O)[O-] | -6 | ? | ? | 16µM* | ? | ?
N#Cc1cc(C#N)c(SCC(=O)N2CC(=O)Nc3ccccc32)nc1N | -18 | 12µM* | . | 21µM* | . | 21µM*
CCc1cc2c(cc3c(=O)n(CCCC(=O)NCc4ccccc4Cl)nc(CC)n32)s1 | . | . | . | 23µM* | . | ?
CCCCCn1c(=O)[nH]c2cc(C(=O)NCCCN(C)Cc3ccccc3)ccc2c1=O | -21 | 15% | 16% | -27% | 11% | -30%
COc1ccccc1NC(=O)C1=C(C)Nc2nc3ccccc3n2C1c1ccccc1Cl (stereo not given) | . | . | . | ? | . | 15µM*
Cc1cccc(NC(=O)COC(=O)CN2C(=O)c3ccccc3C2=O)c1 | 7 | . | . | 2% | . | 1%
CCOC(=O)c1c(NC(C)=O)sc2c(O)c(CN3CCN(CC)CC3)ccc12 | -63* | 19% | -19% | -17% | -35% | ?
CCOC(=O)C(C)N1c2cccc3cccc(c23)S1(=O)=O (stereo not given) | 3 | . | . | -19% | . | -18%
O=C(Nc1ccc(Cl)cc1)Nc1csc([N+](=O)[O-])c1 | . | -3% | ? | 9.2µM* | ? | 18µM*
Cc1cccc(NC(=O)CSc2nc(C3CC3)nc3ccccc23)c1 | -26 | ? | 4% | ? | -30% | ?
Cc1cccc(C)c1NC(=O)C1C(c2ccc3c(c2)OCO3)=Nc2ccccc2N1C(=O)c1cccc2ccccc12 (stereo not given) | -1 | . | . | 7.3µM* | . | 6.5µM*
Cc1ccc2nc(C)c(C(=O)N/N=C/c3cccs3)n2c1 | 0 | -5% | -2% | ? | 11µM* | ?
CCN(C(=O)COC(=O)CNC(=O)c1cccs1)c1c(N)n(Cc2ccccc2)c(=O)[nH]c1=O | -2 | . | . | 23% | . | 0%
SMILES | IL1B secr inh | ELG1 DNA repair | VP16 counter | DT40 TDP1 no CPT | RORgamma inh | TDP1 cell CPT
Cc1nn(Cc2ccc(Cl)cc2)c(C)c1NC(=O)CSc1n[nH]c(C)c1[N+](=O)[O-] | 7 | ? | 6% | 21µM* | 14% | 26µM*
Brc1ccc2ncnc(NCc3ccco3)c2c1 | -9 | 8.2µM* | ? | 18µM* | -32% | 21µM*
CC1CCCC(C)N1C(=O)COC(=O)CNC(=O)c1ccccc1F (stereo not given) | -13 | 11% | . | 10% | . | -3%
CN1Cc2c(N3CCOCC3)nc3sc(C#N)c(N)c3c2CC1(C)C | -23 | ? | -3% | ? | 13% | -21%
Cc1ccc(NC(=O)c2sc(Cl)nc2-c2ccccc2)cc1 | 7 | 0% | -17% | ? | 2% | ?
Fc1cccc(-c2cc3nc4c(c(N5CCC6(CC5)OCCO6)n3n2)CCCC4)c1 | -70* | ? | 13% | 23µM* | 5% | 21µM*
COC(=O)C1=CN(c2ccc(C)cc2)C(N)=C(C#N)C1c1ccc(OC)cc1 (stereo not given) | 0 | . | . | ? | . | ?
CCNC(=O)N(C)c1c(CC)nc2ccc(C(=O)N3CCN(C(C)=O)CC3)cn12 | 28 | . | . | 6% | . | -4%
N#C/C(=C\C1CC=CCC1)c1nc2ccccc2[nH]1 (stereo not given) | -52* | 29% | ? | ? | ? | -13%
O=C(NCCC1=CCCCC1)c1ccc(F)cc1 | -20 | ? | 11µM* | ? | ? | ?
Cc1ccc(-c2cn(-c3ccc(Cl)cc3)c(S(=O)(=O)CC(=O)Nc3ccccc3)n2)cc1 | . | . | . | ? | . | 26µM*
O=C(C[n+]1ccccc1Cl)c1ccc(F)cc1 | . | . | . | -16% | . | -14%
COc1ccc(S(=O)(=O)N2CCOCC2)cc1NC(=O)CN(C)Cc1c(F)cccc1Cl | -66* | 21µM* | 3% | 21µM* | 30% | ?
C/C(=N\NC(=O)C12CCC(C)(C(=O)O1)C2(C)C)c1ccccc1O (stereo not given) | 223 | 21µM* | 1.3µM* | 13µM* | 0.71µM* | 16µM*
Cn1c(CCN2CCCC2)nc2cc(NS(=O)(=O)c3ccc(F)cc3)ccc21 | -56* | . | . | ? | . | ?
COc1ccccc1CNC(=O)Nc1nc(C(N)CCc2ccccc2)cs1 (stereo not given) | ? | . | . | 18µM* | . | 18µM*
COc1cccc(/C=C2/CCC(CN(C)C)C2=O)c1 (stereo not given) | -100* | . | . | 2.3µM* | . | 2.3µM*
CCn1ccnc1CN(C)Cc1nc(-c2cccc(Cl)c2)no1 | 34 | ? | -9% | -24% | 18µM* | 12%
CC(C)Oc1cccc(C(=O)C2CCCN(C(=O)c3noc4c3CCCC4)C2)c1 (stereo not given) | -7 | ? | -5% | 21µM* | ? | 18µM*
